Where “and” joins values, the source holds several entries; their conditions need not be identical. Equal entries are not always repeated. Among all 190,000 compounds or so, about 6,900 (3.6%) were called active. This is one part of a sample in which actives are shown more often than they occur. Values without a mark were called inactive. No stated cut-off is given here; in the data, active means inhibition above about 50%; inactive means the rest.
molecular target: Huntingtin (Homo sapiens) (UniProt P42858); experiment: mutant huntingtin-calmodulin interaction inhibitors – biochemical, AlphaScreen, primary screen (AID 1671202); conditions: AlphaScreen His-mHTT/GST-CaM binding, luminescence; at 15 µM, stronger effect = higher value;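 further: 0% = both proteins with DMSO and 100% = one protein alone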
Sequence (P42858 whole entry, looked up, stated change not applied): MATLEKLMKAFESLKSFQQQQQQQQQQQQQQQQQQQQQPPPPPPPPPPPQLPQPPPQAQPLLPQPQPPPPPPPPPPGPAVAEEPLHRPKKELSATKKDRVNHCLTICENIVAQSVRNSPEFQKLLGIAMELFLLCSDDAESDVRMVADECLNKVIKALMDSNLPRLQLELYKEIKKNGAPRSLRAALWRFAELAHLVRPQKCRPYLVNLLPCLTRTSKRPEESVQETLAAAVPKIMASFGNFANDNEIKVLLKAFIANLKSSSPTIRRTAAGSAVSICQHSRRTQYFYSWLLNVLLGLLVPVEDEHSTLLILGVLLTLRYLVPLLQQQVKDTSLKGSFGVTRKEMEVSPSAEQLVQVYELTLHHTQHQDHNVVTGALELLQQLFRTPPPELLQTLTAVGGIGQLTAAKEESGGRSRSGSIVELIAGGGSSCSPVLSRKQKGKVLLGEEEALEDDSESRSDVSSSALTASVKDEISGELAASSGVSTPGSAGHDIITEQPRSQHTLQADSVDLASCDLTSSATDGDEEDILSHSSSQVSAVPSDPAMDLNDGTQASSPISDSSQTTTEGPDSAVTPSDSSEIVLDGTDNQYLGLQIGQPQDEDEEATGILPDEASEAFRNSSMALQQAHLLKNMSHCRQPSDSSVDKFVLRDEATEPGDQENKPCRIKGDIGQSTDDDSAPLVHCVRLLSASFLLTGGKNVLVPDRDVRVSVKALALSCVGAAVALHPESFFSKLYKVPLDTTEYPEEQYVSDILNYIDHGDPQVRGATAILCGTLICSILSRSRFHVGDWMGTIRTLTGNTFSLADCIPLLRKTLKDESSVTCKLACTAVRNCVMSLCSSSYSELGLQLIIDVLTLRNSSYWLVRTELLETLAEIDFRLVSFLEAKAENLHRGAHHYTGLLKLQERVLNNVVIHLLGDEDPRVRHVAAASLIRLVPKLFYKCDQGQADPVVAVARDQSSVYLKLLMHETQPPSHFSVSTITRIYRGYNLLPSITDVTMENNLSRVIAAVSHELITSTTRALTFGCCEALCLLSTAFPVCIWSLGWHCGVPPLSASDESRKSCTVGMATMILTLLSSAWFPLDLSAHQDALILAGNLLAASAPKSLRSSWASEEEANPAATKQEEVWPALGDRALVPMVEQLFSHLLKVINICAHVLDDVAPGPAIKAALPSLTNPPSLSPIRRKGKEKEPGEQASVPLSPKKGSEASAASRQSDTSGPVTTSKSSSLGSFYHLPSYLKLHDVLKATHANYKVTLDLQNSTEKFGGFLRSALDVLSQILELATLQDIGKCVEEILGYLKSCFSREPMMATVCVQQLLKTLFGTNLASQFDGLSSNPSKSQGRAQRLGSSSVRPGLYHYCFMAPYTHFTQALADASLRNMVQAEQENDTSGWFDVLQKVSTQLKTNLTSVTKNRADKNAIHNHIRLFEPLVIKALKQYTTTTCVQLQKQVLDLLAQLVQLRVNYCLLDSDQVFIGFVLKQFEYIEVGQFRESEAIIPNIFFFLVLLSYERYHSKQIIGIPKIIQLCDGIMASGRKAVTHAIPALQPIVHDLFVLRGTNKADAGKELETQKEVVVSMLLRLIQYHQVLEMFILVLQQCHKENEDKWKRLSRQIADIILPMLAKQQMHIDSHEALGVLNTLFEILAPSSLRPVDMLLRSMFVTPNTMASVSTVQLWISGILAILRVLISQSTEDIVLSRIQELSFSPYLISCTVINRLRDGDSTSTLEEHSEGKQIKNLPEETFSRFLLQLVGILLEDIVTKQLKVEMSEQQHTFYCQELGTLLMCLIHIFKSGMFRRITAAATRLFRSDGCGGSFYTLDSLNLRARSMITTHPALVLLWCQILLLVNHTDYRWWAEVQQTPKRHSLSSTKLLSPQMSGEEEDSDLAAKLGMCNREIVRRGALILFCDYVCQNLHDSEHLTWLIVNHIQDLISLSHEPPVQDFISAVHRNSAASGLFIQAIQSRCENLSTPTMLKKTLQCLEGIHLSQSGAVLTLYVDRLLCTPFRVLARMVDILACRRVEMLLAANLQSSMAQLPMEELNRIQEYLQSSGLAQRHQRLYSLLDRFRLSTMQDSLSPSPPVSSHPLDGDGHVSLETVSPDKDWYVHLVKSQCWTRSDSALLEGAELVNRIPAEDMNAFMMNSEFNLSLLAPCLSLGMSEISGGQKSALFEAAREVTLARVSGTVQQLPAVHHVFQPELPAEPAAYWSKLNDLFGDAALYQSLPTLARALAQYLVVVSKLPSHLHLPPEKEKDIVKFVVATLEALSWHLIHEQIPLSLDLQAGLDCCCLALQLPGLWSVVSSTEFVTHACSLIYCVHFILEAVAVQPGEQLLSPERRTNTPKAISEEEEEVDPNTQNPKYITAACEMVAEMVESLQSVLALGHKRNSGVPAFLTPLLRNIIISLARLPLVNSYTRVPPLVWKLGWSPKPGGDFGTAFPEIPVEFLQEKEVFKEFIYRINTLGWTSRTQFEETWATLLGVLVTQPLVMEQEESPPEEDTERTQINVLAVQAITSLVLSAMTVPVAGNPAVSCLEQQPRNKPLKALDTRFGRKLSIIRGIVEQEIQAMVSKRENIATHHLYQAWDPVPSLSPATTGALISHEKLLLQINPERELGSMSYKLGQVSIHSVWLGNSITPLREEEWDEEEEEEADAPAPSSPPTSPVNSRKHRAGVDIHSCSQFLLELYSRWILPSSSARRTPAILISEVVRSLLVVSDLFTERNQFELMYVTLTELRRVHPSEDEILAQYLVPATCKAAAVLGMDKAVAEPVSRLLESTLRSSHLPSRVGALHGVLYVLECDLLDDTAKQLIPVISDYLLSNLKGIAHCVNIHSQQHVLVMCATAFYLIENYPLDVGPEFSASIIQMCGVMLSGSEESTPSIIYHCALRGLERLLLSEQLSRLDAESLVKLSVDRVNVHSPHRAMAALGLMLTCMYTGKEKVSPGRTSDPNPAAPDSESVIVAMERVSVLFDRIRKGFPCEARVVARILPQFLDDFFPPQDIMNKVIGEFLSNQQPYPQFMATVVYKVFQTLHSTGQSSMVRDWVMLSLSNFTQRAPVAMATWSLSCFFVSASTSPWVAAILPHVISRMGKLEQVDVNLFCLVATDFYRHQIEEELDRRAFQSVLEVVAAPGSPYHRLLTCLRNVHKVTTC

Compound	inhibition
COCC(=O)N1CCCN(c2nc3c(s2)c(C)nn3-c2ccc(C)cc2)CC1	45.2%
COc1ccc2nc3sc(C(=O)N(C)c4cccc(C)c4)cc3cc2c1	5%
CCOc1cccc2cc(C(=O)Nc3ccc(Cl)cc3Cl)c(=O)oc12	1%
COc1ccc(C2CC(c3ccc(Cl)cc3Cl)Nc3nc(N)nn32)cc1OC (centres undefined)	70.9% (active)
N#Cc1ccc(Sc2nc3ccccc3o2)c([N+](=O)[O-])c1	12%
Cc1ccsc1C1N(c2ccc(Cl)c(Cl)c2)C(=O)C2CCCN21 (centres undefined)	96.1% (active)
COc1ccc(-c2ncc3c(n2)CCN(C(=O)c2cccc(OC)c2)C3)cc1	11.1%
O=C1Nc2ccccc2Oc2cc([N+](=O)[O-])cc(Oc3ccccc3Br)c21	32%
Cc1cc(S(=O)(=O)NCC2(O)CCOCC2)c(Cl)cc1Cl	-11.3%
CC1CCCC(C)N1C(=O)c1cccc2c1-c1ccccc1C2=O (centres undefined)	-6% and 2.5%
N#Cc1ccc(C(=O)N2CCC(COc3ccc(C(=O)N4CCCC4)cc3)CC2)cc1	3.57%
O=C(C[C@H]1C(=O)N(c2ccc(F)c(F)c2)C[C@@H]1Cc1ccccc1)Nc1ccccc1	52.3% (active)
COc1ccc(-c2ccc(CN3C(C(C)C)C(=O)N(Cc4cn(CC5CCCCC5)nn4)CCS3(=O)=O)cc2)cn1 (centres undefined)	29.4%
CCn1nnc2c(N3CCN(C(=O)Nc4ccccc4C(F)(F)F)CC3)ncnc21	-3.4%
COc1ccc([C@@H]2C[C@H](c3ccccc3)Oc3cc(OC)ccc32)cc1	-9.3%
O=C(CSc1nc2[nH]ncc2c(=O)n1-c1ccccc1)NCc1cccc(Cl)c1	8%
O=C(CSc1nc(-c2ccccc2)nc2c1CCCC2)c1ccc(O)c(O)c1	52% (active)
COc1cccc(-c2nc(C3CCN(S(=O)(=O)c4ccccc4F)CC3)no2)c1	-3.26%
CCn1c(=O)c2c(n3c(SCC(N)=O)nnc13)-c1ccccc1CC21CCCCC1	54% (active)
CCCCCCN1CCS(=O)(=O)N(Cc2ccc(C(F)(F)F)cc2)C(C(=O)OC)C1 (centres undefined)	-0.1%
O=C(Nc1ccc(F)cc1)c1cc(S(=O)(=O)NCc2ccc(F)cc2)ccc1F	-3%
CCOCCCNC(=O)C1(C)CCC(=O)N1c1ccc(F)cc1C (centres undefined)	-2.61%
O=C(NCCC1CCN(C(=O)c2ccc(F)cc2)CC1)c1ccc(F)cc1	-1.87%
NCCN1C(=O)c2[nH]nc(-c3ccccc3)c2C1c1ccccc1 (centres undefined)	9%

Compound	inhibition
CC(C)CCNC(=O)C1(C)CCC(=O)N1Cc1ccc(OC(C)C)cc1 (centres undefined)	0.89%
Cc1oc2c(Cl)c(Cl)c(O)cc2c1[N+](=O)[O-]	32%
Cc1ccc(C(=O)N2CCC(CCNS(=O)(=O)Cc3ccccc3)CC2)cc1	44.2%
O=C(COc1coc(CN2CCc3ccccc32)cc1=O)NCc1ccco1	19.5%
Cc1ccc(N2C(=O)C3C4C=CC(CC4)C3C2=O)cc1Cl (centres undefined)	-5%
OCCCc1nc2n(n1)C(c1ccco1)C=C(c1ccc(Br)cc1)N2 (centres undefined)	34%
Cc1cccc2[nH]c(S(=O)(=O)Cc3ccc(F)cc3Cl)nc12	-2%
CN1CCN(CC(=O)Nc2c3c(nc4ccccc24)N(c2ccccc2)CC3)CC1	-4%
CCCC(=O)NC(c1ccccc1OC)c1cc([N+](=O)[O-])c2cccnc2c1O (centres undefined)	100% (active)
O=C(COc1ccc(Br)cc1)Nc1ccccc1C(F)(F)F	-57%
O=[N+]([O-])c1ccc(CN2CC(N3CCC(c4ccccc4)CC3)CS2(=O)=O)cc1 (centres undefined)	50.1% (active)
O=c1[nH]c(-c2ccccc2)cn1-c1cccc(C(F)(F)F)c1	12%
O=C(c1ccccc1)N1CCC(CCNS(=O)(=O)c2cccc3nsnc23)CC1	50.2% (active)
Cc1cc(C)c(S(=O)(=O)N2CCCC2C(=O)NCCc2csc(C)n2)c(C)c1 (centres undefined)	-2.4%
CCOc1ccccc1C(=O)NCc1nnc2n1CCCC2	0.6%
CC1(C)C2CCC1(C)C(OCC(O)CN1CCOCC1)C2 (centres undefined)	2.6%
O=C(c1ccc(Cl)cc1)N(Cc1cc(-c2ccccc2)on1)C1CC1	-12.1%
CC(=O)c1ccc(NC(=O)c2ccc(CN(c3ccc(C)c(C)c3)S(C)(=O)=O)cc2)cc1	3.8%
CC1CCN(CCNC(=O)CN2C(=O)C3CCCN3C(=O)c3ccc(F)cc32)CC1 (centres undefined)	1.11%
CCOc1ccc(C2CC(c3ccccc3Cl)n3nc(N)nc3N2)cc1 (centres undefined)	36.1%
CC(=O)NC(c1cccs1)c1cc(Cl)c2cccnc2c1O (centres undefined)	70% (active) and 100% (active)
CCn1cnnc1C1CCCCN1C(=O)c1cnccn1 (centres undefined)	0.74%
O=C(c1ccc(C(F)(F)F)s1)N1CCc2c(nc3cc(-c4ccccc4)[nH]n3c2=O)C1	42.1%
CN(C)C(=O)CSc1nnc(N)s1	-4.07%

Compound	inhibition
Cc1cc(N2N=NC3C(=O)N(c4ccc(F)cc4)C(=O)C32)ccc1Br (centres undefined)	-11.3%
Cc1ccccc1-n1nc2c(c1NC(=O)C1CC1)CSC2	60% (active)
COc1cc(C=C(C#N)c2nc(-c3ccc4c(c3)OCO4)cs2)cc(OC)c1OC(C)=O	-4.5%
O=C(/C=C/c1ccc(Cl)cc1)Nc1cc2ccccc2oc1=O	0%
CCOc1ccc(/C=C2\CS/C(=C\c3ccc(OCC)cc3)C2=O)cc1	28%
CCOc1ccc(/C=C2/N=C(c3ccc(Cl)cc3)OC2=O)cc1OCC	-5%
O=C(CSc1nnc(-c2ccco2)n1-c1ccccc1)Nc1ccc(F)cc1	11.2%
CCOc1ccc(-c2nnc(Nc3ccc(C(N)=O)cc3)c3ccccc23)cc1	6%
CC(C)(CCl)C(=O)N1CCN(c2cc(Oc3ccc(F)c(F)c3)ncn2)CC1	6.2%
O=C(CN1C(=O)S/C(=C\c2ccccc2)C1=O)Nc1ccccc1Cl	-5%
COCCOCC1CCN(C(=O)c2cccc(N(C)C)c2)CC1	-11.5%
CC1C(=O)N(c2ccc(Br)cc2)CCN1C(=O)C1CCCC1 (centres undefined)	-6.1%
NNc1ncnc2sc3c(c12)CCCC3	100% (active)
O=C(NCc1cccnc1)c1cc(-c2ccccn2)nc2ccccc12	34%
COc1ccc(C(=O)Nc2cc(-c3ccccn3)no2)cc1	-10.4%
O=c1c(Cl)c(N2CCCC2)cnn1-c1ccccc1	-0.3%
CCOc1ccc(C2CC(c3ccc(Cl)cc3)Nc3nnnn32)cc1OC (centres undefined)	38%
COc1ccc(C(=O)N2CCCC(c3ccnc(Nc4ccccc4)n3)C2)cc1 (centres undefined)	69.4% (active)
Cc1nc2n(n1)C(c1ccc(Cl)cc1)C=C(c1ccc(Cl)cc1)N2 (centres undefined)	31%
Cc1cc(C(=O)Nc2ccccc2)nc2ccnn12	-10.8%
COc1cc(OC)c(OC)cc1C=Nc1ccccc1C(=O)O	5.4%
COc1ccc([N+](=O)[O-])cc1-n1c(C)ccc1C	51.9% (active)
Cc1ccc(C(=O)NC2CCN(c3ccccc3C(=O)N(C)C(C)C)CC2)cc1	6.6%
O=[N+]([O-])c1ccc2c(c1)C1C=CCC1C(c1cccc(Br)c1)N2 (centres undefined)	72% (active)

Compound	inhibition
Cc1ccc(C(O)=C2C(=O)C(=O)N(c3ncccn3)C2c2cccc(Br)c2)cc1 (centres undefined)	51.6% (active)
O=C(Nc1cccc(F)c1)N1CCC(N2CCN(Cc3ccc(F)cc3)C2=O)CC1	13%
COc1ccc(-c2csc(Nc3ccc(O)cc3)n2)cc1	61.1% (active)
O=C(Cc1ccccc1)Nc1ccc(C(=O)Nc2ccc(Cl)cc2Cl)cc1	-3.3%
COc1ccc(NC(=O)N2CCc3[nH]cnc3C2c2ccccc2)cc1OC (centres undefined)	3.67%
CCOc1cccc2c1OC(c1cccc(OC)c1OC)N1N=C(c3ccc(C)o3)CC21 (centres undefined)	67% (active)
O=C(Nc1nnc(SCc2ccc(C(F)(F)F)cc2)s1)c1cccs1	-13.3%
COc1ccc(C(=O)NC(C)c2ccccc2)cc1OC (centres undefined)	-4.5%
Cc1cc(C)nc(NC(=O)c2cccc(F)c2)c1	-6.5%
COc1ccc(CC(=O)Nc2c3c(nc4c2CCC4)CCCC3)cc1OC	2%
COc1ccc(Nc2nc(Cl)nc(NCCN3CCOCC3)n2)c(OC)c1	4%
Cc1ccc(S(=O)(=O)N2CCCC(C)(C(=O)NCc3ccccc3C)C2)cc1 (centres undefined)	13%
CN1CCC(=O)N([C@H](CO)Cc2ccccc2)CC1	-6.6%
Cn1c(C2CCN(C(=O)Cc3ccccc3)C2)nc2ccncc21 (centres undefined)	-1.65%
COc1ccc(NC(=O)C2CC(=O)N(C)C(=Nc3ccc(C)c(C)c3)S2)cc1 (centres undefined)	22%
Clc1ccc(Cl)c(-c2ccc(CNC3CC3)o2)c1	-25.6%
O=C(NCCN1CCOCC1)Nc1cccc(Cl)c1	-4%
O=C(NCCN1CCOCC1)C1CC(=O)N(CCc2c[nH]c3ccc(F)cc23)C1 (centres undefined)	-6.88%
COc1cc(C(c2cc3c(cc2O)OCO3)N2CCCC2)cc(OC)c1OC (centres undefined)	81.6% (active)
COc1ccc(-n2nc3c(c2NC(=O)c2cccc(OC)c2OC)CS(=O)C3)cc1 (centres undefined)	5%
COc1cccc(CN2CCN(C/C=C/c3ccccc3)CC2)c1OC	6.9%
CC(C)N1C(=O)C(C)N(C(=O)NCc2ccc(F)cc2)c2cccnc21 (centres undefined)	10.9%
